HP1b chromo inh: blocks HP1-beta chromodomain binding to methylated histone tails; P83916; AlphaScreen HP1-beta / biotin-H3K9me3 peptide binding; hit rate 0.56% among 390,000; Potency, µM (top dose mostly 114 µM), without a hit: at the highest dose activity change, negative = inhibition, most hits filed as inhibitors; note: nearly all actives have a fitted effect of over 70% in size
Target sequence (P83916 whole entry, looked up): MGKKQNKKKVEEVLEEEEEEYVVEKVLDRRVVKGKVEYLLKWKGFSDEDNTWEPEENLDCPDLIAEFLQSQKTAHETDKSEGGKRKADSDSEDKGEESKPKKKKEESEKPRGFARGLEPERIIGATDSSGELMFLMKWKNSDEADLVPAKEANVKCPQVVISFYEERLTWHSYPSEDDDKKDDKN
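HP1-beta protein (50 nM final) preincubated 30 min at room temperature with biotinylated H3(1-18)K9me3 peptide (50 nM) in PBS pH 7.4, 0.01% Tween-20, then compound added for 30 min. AlphaScreen streptavidin donor/nickel chelate acceptor beads (10 ug/mL final), 30 min dark, luminescence read.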
G9a block: inhibitors of human histone lysine methyltransferase G9a | Q96KQ7 | hit rate 8.8% among 350,000 | Potency, µM (top dose mostly 102 µM), without a hit: top-dose activity, negative = inhibition, usual class: inhibitors | G9a H3K9 monomethylation, AlphaScreen, 2 h; note: % is set by controls: 0 for no effect and ±100 for the full control effect; nearly all actives have a fitted effect of over 75% in size
Target sequence (Q96KQ7 913-1193 limits assumed): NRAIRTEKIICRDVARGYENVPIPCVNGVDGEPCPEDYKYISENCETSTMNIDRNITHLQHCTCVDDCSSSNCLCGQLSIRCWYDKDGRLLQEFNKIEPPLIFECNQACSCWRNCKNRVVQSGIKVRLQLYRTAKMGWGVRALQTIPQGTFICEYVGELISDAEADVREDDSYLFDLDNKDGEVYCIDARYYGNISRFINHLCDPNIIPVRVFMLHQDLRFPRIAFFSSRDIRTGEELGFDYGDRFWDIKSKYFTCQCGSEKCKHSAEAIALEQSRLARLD
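G9a (20 nM) was preincubated 15 min with compound, then reacted 2 h at room temperature with 500 nM biotin-H3K9 peptide and 20 µM SAM. Monomethyl-H3K9 detected by AlphaScreen using anti-H3K9me1 antibody.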
JMJD2A Tudor: inhibitors of human JMJD2A Tudor domain; AlphaScreen JMJD2A-Tudor / H3K4me3 peptide binding; hit rate 4.4% among 390,000; Potency, µM (series often up to 114 µM), inactives show at the top dose activity change, negative = inhibition, actives largely listed as inhibitors; O75164; note: % is set by controls: 0 for no effect and ±100 for the full control effect; nearly all actives have a fitted effect of over 50% in size
BAZ2B block: blocks human BAZ2B. Q9UIF8. AlphaScreen BAZ2B-H3K14Ac peptide displacement. Potency, µM (highest dose often 114 µM), for the others: top-dose activity change, negative = inhibition, hits mostly inhibitors. hit rate 4.4% among 360,000; note: % is set by controls: 0 for no effect and ±100 for the full control effect; nearly all actives have a fitted effect of over 60% in size
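Complex of BAZ2B and biotin-H3K14Ac (50 nM apiece) forms over 30 min at RT, then faces library compounds up to 110 uM for another 30 min; AlphaScreen beads added, 20 min dark incubation, luminescence read.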
Sfp inh: blocks B. subtilis Sfp PPTase activity. Q9F4F7. Biochemical Sfp PPTase activity, qHTS. Potency, µM, without a hit: largest response in the series, negative = inhibition, most hits filed as inhibitors. hit rate 3.5% among 310,000;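 note: the enzyme is Sfp with the accession as filed and its product quenches rhodamine fluorescence; 0% = enzyme reaction without inhibitor and -100% = no enzyme wells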
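Buffer: 50 mM Hepes-Na pH 7.6, 10 mM MgCl2, 0.01% Nonidet P-40, 0.01% BSA. Enzyme 15 nM, pre-exposed to compound 15 min; substrates then added and fluorescence change tracked over 30 min.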
PLK1 PBD inh: PLK1 (human) polo-box domain binding inhibition; hit rate 2.8% among 360,000; Potency, µM, without a hit: max response, negative = inhibition, actives largely listed as inhibitors; Plk1 PBD binding of FITC phosphopeptide, fluorescence polarization; note: series mostly up to about 57 µM; % is set by controls: 0 for no effect and ±100 for the full control effect; nearly all actives have a fitted effect of over 65% in size
* hit, by the source's call; ? = inconclusive; . = no result given; ! = not confirmed by another sample; [ ] = remark or other dose. The list is not random: actives were taken first. Their share in the collection is about 12%. Calls come from the whole dose curve; as a rule, active = well fitted curve in the direction sought with a large enough effect; inconclusive = small, poorly fitted or top-dose-only effect, or another doubt; inactive = no such curve, though single readings can be large; an effect the other way counts as inactive or inconclusive. Potency is the fitted concentration of half-maximal effect.

SMILES	HP1b chromo inh	G9a block	JMJD2A Tudor	BAZ2B block	Sfp inh	PLK1 PBD inh
COc1cc(-c2nc(-c3ccc4c(c3)-c3ccccc3S4(=O)=O)c(-c3ccccc3)[nH]2)cc(OC)c1OC	18.1%	44.7µM*	-28.1%	-2.5%	0.2%	-4.0%
Cc1noc(C)c1C(=O)N1CCC[C@@]2(CCN(c3ccccn3)C2)C1	.	-2.7%[12.7 µM]	.	.	14.3%	.
O=C(/C=C/c1ccccc1)NC(NC(=S)Nc1ccc(Cl)cc1)C(Cl)(Cl)Cl (stereo unspecified)	-34.1%	-3.8%	-39.6%	-1.0%	21.6%	26.7µM*
O=C(/C=C/c1ccc(O)c(O)c1)OC(Cc1ccc(O)c(O)c1)C(=O)O (stereo unspecified)	?	3.55µM*	12.6µM*	39.8µM*	79.4µM*!	-11.9%
O=C(O)c1ccc(/C=C/c2nc3sc4c(c3c(=O)[nH]2)CCC4)cc1	?	?	-7.6%	-2.1%	9.7%	-10.2%
CCOc1ccc(NC(=O)N2CC=C(c3c[nH]c4ccccc34)CC2)cc1	1.3%	-39.2%[59 µM]	?	?	.	.
CC(C)C(CCNC1CCN(C)CC1)c1ccc(Cl)cc1 (stereo unspecified)	-26.2%	?	56.2µM*	-36.4%	-7.7%	-5.3%
COc1cccc(-c2nc(CS(=O)(=O)CC(=O)NCCCOC(C)C)c(C)o2)c1	20.3%	12.4%[0.501 µM]	7.9%	-5.6%	-14.2%	-7.3%
CC/C(=N\Nc1ccc([N+](=O)[O-])cc1[N+](=O)[O-])c1ccc(O)cc1	-8.9%	-35.0%[12.7 µM]	-29.9%	11.2µM*	5.1%	-6.2%
CCCCC(=O)N/N=C/c1ccc(-c2ccc([N+](=O)[O-])cc2)o1	3.1%	-8.6%	-12.0%	-9.7%	-11.0%	-14.8%
Cc1cc2cc(CNC(=O)c3ccc4c(c3)OCO4)ccc2[nH]1	-7.7%	50.1µM*	-33.9%	?	8.9%	-4.5%
CCc1cccc(CC)c1-n1c(-c2cccnc2)n[nH]c1=S	22.3%	?	?	-22.5%	-10.4%	-2.9%
CC(CNC(=O)CN1C(=O)NC2(CCOc3ccccc32)C1=O)c1ccccc1 (stereo unspecified)	45.0%	?	-1.0%	9.3%	.	4.3%
Cc1cccc(-n2ncc3c(NNC(=O)c4ccccc4Cl)ncnc32)c1	14.1%	28.6%[59 µM]	-27.5%	8.4%	.	.
O=C(CSc1ccc(Cl)cc1)NCC1CCCO1 (stereo unspecified)	24.9%	-1.3%	4.3%	5.0%	13.3%	1.4%
CCc1ccc(-c2nc(CS(=O)CC(=O)NCc3ccc4c(c3)OCO4)c(C)o2)cc1 (stereo unspecified)	15.7%	39.8µM*	-25.0%	-32.3%	-4.8%	?
Cc1ccc(NC(=O)c2ccc(CSc3nccc(C)n3)cc2)cc1	27.0%	4.0%	-15.0%	2.5%	3.4%	-5.8%
CCn1cc(C(=O)O)c(=O)c2cc(F)c(N3CCNC(C)C3)c(F)c21 (stereo unspecified)	.	11.2µM*!	.	.	-2.4%	.
O=C(Nc1sc2c(c1C(=O)O)CCC2)c1ccccc1	-22.0%	?	?	79.4µM*	3.5%	?
O=C(CSc1ncn[nH]1)Nc1ccc(Cl)c(S(=O)(=O)N2CCOCC2)c1	60.8%	50.1µM*	-19.3%	.	10.7%	-20.1%
CN(C)/N=C/c1c(O)ccc2ccccc12	?	10µM*	56.2µM*	44.7µM*	-3.9%	-3.4%
CC(=O)Nc1ccc(C2Nc3ccccc3C(=O)N2C2CCCCC2)cc1 (stereo unspecified)	22.6%	-7.7%[59 µM]	-9.5%	.	12.1%	-2.4%
CCSc1nnc(NC(=O)CSc2nc(C)cc(C)n2)s1	53.3%	-1.0%[59 µM]	-4.0%	2.3%	16.4%	-6.2%
O=C(N/N=C/c1c(O)ccc2ccccc12)C(=O)N1CCCC1	.	.	.	.	.	10.7%
O=C(CCn1cnnn1)Nc1ccc(Cl)cc1Cl	10.2%	33.1%[12.7 µM]	-21.3%	?	14.1%	3.77µM*
SMILES	HP1b chromo inh	G9a block	JMJD2A Tudor	BAZ2B block	Sfp inh	PLK1 PBD inh
N#C/C(=N\Nc1ccc(S(=O)(=O)N2CCCCCC2)cc1)C(N)=S	?	2µM*	?	-38.1%	?	15µM*
CC(CN(C)C)CN1c2ccccc2Sc2ccc(C(F)(F)F)cc21 (stereo unspecified)	.	-46.3%[12.7 µM]	.	.	-6.9%	.
Cn1c(CNC(=O)CNC(=O)c2ccccc2)cc(=O)n(C)c1=O	26.4%	-10.7%	7.6%	-34.5%	7.2%	-3.3%
CCOC(=O)c1c(NC(=O)CSc2nc3ccc(OC)cc3[nH]2)sc2c1CC(C)(C)NC2(C)C	-13.1%	50.1µM*	?	-3.9%	.	0.5%
CCOC(=O)Cc1csc(NC(=O)NC2(C(F)(F)F)Oc3ccccc3O2)n1	13.5%	8.91µM*	-6.0%	?	44.7µM*	11.9µM*
Cn1c(CN2CCOCC2)nc2cc(NC(=O)COc3ccccc3)ccc21	-19.4%	-1.8%	56.2µM*	-14.1%	22.4%	21.2µM*
CCOC(=O)Cc1csc(NC(=O)NC2(C(F)(F)F)Oc3cc(Cl)c(Cl)cc3O2)n1	3.5%	12.6µM*	?	?	?	21.2µM*
CCOC1=C/C(=C/c2c(N)n3nc(S(=O)(=O)CC)sc3nc2=O)C=CC1=O	5.4%	35.5µM*	-19.1%	-27.8%	-6.1%	62.3%
CC(C)(C)S(=O)(=O)/C(C#N)=N/Nc1ccc(Cl)cc1	2.5%	35.5µM*	?	?	23.3%	-15.2%
COc1cc(/C=N/Nc2nnc3c(n2)[nH]c2ccccc23)ccc1O	-3.8%	?	?	-35.2%	56.2µM*	-2.8%
COc1ccc(NC(=O)c2ccccc2F)cc1Cl	31.8%	20.5%	-8.9%	56.2µM*	5.4%	-6.4%
Cc1ccc(-c2nc(NC(=O)CSc3cc(C)c4ccccc4n3)ns2)cc1	-14.3%	35.5µM*	?	10µM*!	1.5%	?
O=C(O)/C=C/C(=O)Nc1ccc(C2(c3ccc(NC(=O)/C=C/C(=O)O)cc3)c3ccccc3-c3ccccc32)cc1	16.6%	.	-35.4%	50.1µM*	-9.5%	29.9µM*
c1ccc(C2[C@H]3CN(Cc4cccnc4)[C@H](c4ccccc4)C34CC2(c2cccnc2)C4)cc1 (stereo partly specified)	-13.7%	-37.2%[59 µM]	?	?	56.2µM*!	-21.7%
CCOc1ccc2nc(N3CCCC(C(=O)NCCc4ccc(OC)cc4OC)C3)sc2c1 (stereo unspecified)	44.0%	-3.9%[59 µM]	-15.6%	-29.8%	.	.
C/C(=N\NC(=O)c1nnn(-c2nonc2N)c1CN(C)c1ccccc1)c1ccccc1O	13.2%[57 µM]	20.8%	14.1µM*	2.24µM*	2.3%	-18.8%
CC(=O)OC[C@H]1O[C@@H](O/N=C/[C@@H](C)[C@H](OCc2ccccc2)C(C)C)[C@H](OC(C)=O)[C@@H](OC(C)=O)[C@@H]1OC(C)=O	.	50.1µM*	.	-9.1%	0.8%	.
COC(=O)CCCC(=O)N1CCC(CCC(=O)NC2CC2)CC1	10.0%[57 µM]	-1.6%	-18.8%	-3.6%[57.1 µM]	22.9%	-9.1%
COc1ccc(OC)c(S(=O)(=O)N2CCC(C(=O)NCc3ccc4c(c3)OCO4)CC2)c1	17.4%	8.8%	-4.2%	-25.9%	13.5%	-6.0%
Cc1onc(-c2ccc(Br)cc2)c1C(=O)Nc1ccc(Br)cc1F	33.5%[57 µM]	50.3%[59 µM]	-12.7%	20.1%	.	.

From PubChem BioAssay
